Our source for the binding signal values is US5652105, “Substrate for detection of mammalian 5-C-DNA methyltransferase” (Health Research, Inc.).

The target in this experiment is DNA 5-C-methyltransferase (murine, Friend erythroleukemia cells) (Mus musculus, UniProt P13864 P13864:1-1620). In words: same rate as unmethylated A. The conditions noted are these: protein: extract; tags: 0.3 M NaCl nuclear extract, 100,000 x g supernatant; single approx. 190 kDa species forming covalent complexes; homodimer, no analogous stem-loop; ssDNA; 5mC at 7.
DNA 5-C-methyltransferase (murine, Friend erythroleukemia cells), sequence (P13864 whole entry, one chain of several): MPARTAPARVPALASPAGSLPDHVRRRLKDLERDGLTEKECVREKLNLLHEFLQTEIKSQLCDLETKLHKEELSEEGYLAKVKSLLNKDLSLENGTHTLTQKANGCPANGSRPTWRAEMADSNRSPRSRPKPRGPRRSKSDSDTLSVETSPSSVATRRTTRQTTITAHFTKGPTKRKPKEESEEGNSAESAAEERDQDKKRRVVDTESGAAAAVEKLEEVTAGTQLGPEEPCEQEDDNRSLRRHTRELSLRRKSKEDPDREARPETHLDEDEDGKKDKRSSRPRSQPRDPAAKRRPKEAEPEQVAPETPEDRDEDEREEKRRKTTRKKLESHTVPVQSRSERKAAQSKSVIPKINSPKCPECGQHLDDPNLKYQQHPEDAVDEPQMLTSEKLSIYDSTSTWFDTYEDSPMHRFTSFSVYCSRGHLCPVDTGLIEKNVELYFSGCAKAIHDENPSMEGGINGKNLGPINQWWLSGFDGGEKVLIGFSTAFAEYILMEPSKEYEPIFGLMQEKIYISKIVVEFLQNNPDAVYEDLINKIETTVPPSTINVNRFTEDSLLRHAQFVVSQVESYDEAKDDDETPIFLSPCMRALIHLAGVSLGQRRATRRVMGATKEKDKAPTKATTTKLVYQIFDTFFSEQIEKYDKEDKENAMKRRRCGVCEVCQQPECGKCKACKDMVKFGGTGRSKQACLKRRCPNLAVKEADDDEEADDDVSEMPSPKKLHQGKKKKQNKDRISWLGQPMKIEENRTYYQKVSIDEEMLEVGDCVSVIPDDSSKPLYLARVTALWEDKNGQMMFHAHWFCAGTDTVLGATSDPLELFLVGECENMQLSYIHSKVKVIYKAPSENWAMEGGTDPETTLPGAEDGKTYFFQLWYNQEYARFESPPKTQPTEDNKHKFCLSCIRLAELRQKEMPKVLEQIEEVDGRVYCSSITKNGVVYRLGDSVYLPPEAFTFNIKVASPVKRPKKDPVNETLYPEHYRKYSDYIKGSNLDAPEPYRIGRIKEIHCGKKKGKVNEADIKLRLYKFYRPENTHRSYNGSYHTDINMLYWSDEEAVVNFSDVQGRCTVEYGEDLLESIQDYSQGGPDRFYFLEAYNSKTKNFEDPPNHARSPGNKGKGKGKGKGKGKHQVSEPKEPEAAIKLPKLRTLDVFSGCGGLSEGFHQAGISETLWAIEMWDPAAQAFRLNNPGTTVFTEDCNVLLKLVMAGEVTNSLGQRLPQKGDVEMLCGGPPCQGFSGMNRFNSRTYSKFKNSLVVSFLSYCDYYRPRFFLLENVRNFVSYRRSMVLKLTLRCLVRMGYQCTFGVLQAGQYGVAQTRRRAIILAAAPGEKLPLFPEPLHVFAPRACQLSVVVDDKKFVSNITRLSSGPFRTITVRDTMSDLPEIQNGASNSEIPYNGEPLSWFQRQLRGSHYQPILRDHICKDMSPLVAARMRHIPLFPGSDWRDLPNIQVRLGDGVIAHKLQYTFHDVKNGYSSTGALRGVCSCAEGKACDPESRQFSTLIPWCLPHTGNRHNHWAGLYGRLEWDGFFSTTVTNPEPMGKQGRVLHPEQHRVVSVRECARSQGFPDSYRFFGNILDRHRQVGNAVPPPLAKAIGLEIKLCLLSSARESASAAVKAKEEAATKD

In the case of ATTGCGCTACTCGGATCCGGCCAT, the binding signal is 1 relative to A.
